# The entries come from a sample that favours hits as a whole.
# ERG Ets-DNA blk: qHTS for Small Molecule Inhibitors of the ERG Ets/DNA interaction; Potency, µM (series often up to 76.9 µM), inactives show top-dose FP activity, negative = inhibition, most hits filed as inhibitors; fluorescence polarization, His-ERG Ets domain / labelled DNA; hit rate 0.028% among 370,000; Transcriptional regulator ERG (Homo sapiens), P11308; AID 624246, 2012; active means well fitted inhibition curve with a large enough effect in the polarisation, with a control signal flat; inconclusive means small, poorly fitted or top-dose-only effect, or effect the other way, or a change in a side signal; inactive means no such curve, though single readings can be large or run the other way; the % refers to the polarisation;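 further: polarization taken with two DNA probes labelled with fluorescein and Texas red; potency means the concentration at half of the fitted maximal effect; % of control where 0% means no effect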
# Target sequence (P11308 whole entry, looked up, the tested form may be a part): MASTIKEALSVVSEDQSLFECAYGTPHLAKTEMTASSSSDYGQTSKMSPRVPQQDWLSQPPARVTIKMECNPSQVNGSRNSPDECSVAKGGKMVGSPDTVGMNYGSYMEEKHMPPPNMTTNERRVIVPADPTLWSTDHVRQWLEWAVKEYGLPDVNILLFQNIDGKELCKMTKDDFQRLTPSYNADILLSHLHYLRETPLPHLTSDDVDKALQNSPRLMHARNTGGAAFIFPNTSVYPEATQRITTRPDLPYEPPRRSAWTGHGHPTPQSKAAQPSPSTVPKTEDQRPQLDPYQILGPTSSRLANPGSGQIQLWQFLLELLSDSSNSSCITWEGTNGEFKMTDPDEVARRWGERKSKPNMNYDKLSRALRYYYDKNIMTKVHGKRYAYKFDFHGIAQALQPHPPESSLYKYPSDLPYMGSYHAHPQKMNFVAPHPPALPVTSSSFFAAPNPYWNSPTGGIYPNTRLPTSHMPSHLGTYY
#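 His-tagged ERG Ets domain (1 uM in the protein solution; 300mM KCl, 50mM Tris-HCl, 1mM EDTA, 1mM DTT, pH 7.5) received compound, then a probe mix of 5 nM fluorescein-DNA and 100nM Texas-615-DNA. Fluorescence polarization was read for both dyes.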
# RORgamma inh: qHTS for inhibitors of ROR gamma transcriptional activity | Nuclear receptor ROR-gamma (Mus musculus), P51450 | Drosophila S2 Gal4-RORgamma UAS-luciferase reporter, 20 h | Potency, µM (series often up to 53.6 µM), for inactives: at the highest dose activity change, negative = inhibition, hits mostly inhibitors | hit rate 5.4% among 310,000; further: potency means the concentration at half of the fitted maximal effect; on the % scale 0 is the no-effect control and ±100 the full control effect; nearly all actives have a fitted effect of over 60% in size
#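 Read-out: Photinus luciferase luminescence; inhibitors lower reporter signal. Insect Schneider cells with Gal4-ROR gamma fusion under metallothionein promoter, UAS reporter; 700 uM final copper sulfate induction, 20 hr, ambient temperature.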
# Giardia killer: Small Molecules that selectively kill Giardia lamblia: qHTS | Giardia lamblia trophozoite viability | activity change, % at 7.66 µM, hits read low | hit rate 0.15% among 340,000 | AID 540267, 2011; in the data active means activity change below about -80%; inconclusive means between about -30% and that limit;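 further: parasites exposed to compound for two days anaerobically before the ATP read; on the % scale 0 is the no-effect control and ±100 the full control effect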
#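 Anaerobic 48 hrs incubation at 37 deg C of 100 trophozoites/well with test compounds; ATPLite 1-Step luminescence, 15-30 min RT, reports cellular ATP as viability.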
# a7 integrin act: qHTS for Activators of Integrin-Mediated Alleviation for Muscular Dystrophy. alpha7betagal myoblasts, beta-gal FDG fluorescence, 48 h. hit rate 0.064% among 350,000. Potency, µM (highest dose often 38.3 µM), for inactives: top-dose activation, hits mostly activators;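 further: potency means the concentration at half of the fitted maximal effect; 100% = response of the positive control SU9516; nearly all actives have a fitted effect of over 60% in size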
#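 Alpha7betagal+/- myoblasts (passage 13) were plated 16-24 hr, then exposed to compounds (1:260 dilution of DMSO stock) for 48 hours at 37C. After MPER lysis, β-galactosidase reporter activity was read as FDG fluorescence (ex 480/em 540) after 30 minutes.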
# Gal4-VP16 FLuc: VP16 counterscreen qHTS for inhibitors of ROR gamma transcriptional activity; Drosophila S2 Gal4-VP16 UAS-luciferase, luminescence, 20 h; Potency, µM (highest dose often 53.6 µM), for the others: top-dose activity, negative = inhibition, most hits filed as inhibitors; hit rate 3.5% among 310,000;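 further: Gal4-VP16 expression switched on by copper sulfate through the metallothionein promoter; potency means the concentration at half of the fitted maximal effect; on the % scale 0 is the no-effect control and ±100 the full control effect; nearly all actives have a fitted effect of over 50% in size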
# An asterisk follows results filed as active; u = inconclusive; x = no result shown; [ ] = another dose, or the depositor's remark. Unless noted, the call rests on the fitted dose curve; in most records, active means well fitted curve in the direction sought with a large enough effect; inconclusive means small, poorly fitted or top-dose-only effect, or another doubt; inactive means no such curve, though single readings can be large; an effect the other way counts as inactive or inconclusive.
SMILES,ERG Ets-DNA blk,RORgamma inh,Giardia killer,a7 integrin act,Gal4-VP16 FLuc
O=C(Nc1nnc(-c2ccncc2)o1)c1ccccc1,10%,3.2µM*,-27,2%,5µM*
CCn1c(Cc2ccccc2)n[nH]c1=S,-4%,u,5,7%,-25%
COc1ccc(OC)c(/C=N/NC(=S)NCCc2ccccc2)c1,-11%,40µM*,-12,17%,11µM*
COc1ccccc1-n1c(CNC(=O)c2cccs2)n[nH]c1=S,2%,-23%,16,-22%,4%
CCOC(=O)c1c(C)[nH]sc1=S,-8%,6.3µM*,-14,-16%,u
CNC(=S)N(CCCN(C)C)Cc1cc2cc3c(cc2[nH]c1=O)OCCO3,8%,-2%,13,-12%,-12%
O=C(c1cccs1)c1ccc(-c2cccs2)s1,4%,-23%,-25,4%,13µM*
CCOC(=O)C1=C(c2ccccc2)NC(=S)NC1c1cc([N+](=O)[O-])ccc1OC (stereo not drawn),-16%,13µM*,-18,21%,u
Cc1ccc(C2=Nc3ccccc3N=C(C(Cl)Cl)C2)cc1,-6%,11µM*,-6,5%,u
COc1ccc(-c2nc3sc(CCNC(=O)c4ccco4)c(C)n3n2)cc1,-16%,x,x,x,x
COc1ccc(CCNc2ncnc3sccc23)cc1OC,-7%,u,8,-48%,0.63µM*
O=C1CCCN1S(=O)(=O)c1ccc(F)cc1,18%,x,19,22%,x
COc1ccc(-c2nc3ccc(NC(C)=O)cc3c(=O)n2Cc2cccc(Cl)c2)cc1COc1ccc(NC(C)=O)cc1,x,x,-4,x,x
CCOc1cc(NC(=S)NCCCN(C)C)c(OCC)cc1NC(=O)c1cccs1,-6%,-13%,-2,-24%,7%
COc1ccc(C(=O)NC(=S)Nc2ccc3[nH]c(=O)[nH]c3c2)cc1Br,x,x,x,4%,x
Cc1cc2c(N)cccc2nn1,11µM*,13µM*,3,-4%,-23%
CCn1nc(C)c(CCN(C)C(=O)Nc2ccc(C)c(Cl)c2)c1C,0%,x,x,x,x
COc1ccc(NC(=O)/C(Cl)=C(/Cl)S(=O)Cc2ccc(Cl)cc2)cn1 (stereo not drawn),2%,0.79µM*,-4,-50%,2.8µM*
C=CC[n+]1c(-c2ccc(OCC)cc2)csc1NNC(=O)Nc1ccccc1,x,16µM*,5,0%,u
Nc1ncnc2c1c(I)cn2C1OC(CO)C(O)C1O (stereo not drawn),x,5.6µM*,x,x,4µM*
O=C(N/N=C\c1ccc(CNS(=O)(=O)c2ccccc2)o1)C(=O)Nc1ccc(F)cc1,-1%,u,-3,-11%,16%
CCOc1ccc(OCc2ccc(C(=O)O)o2)cc1,13%,10µM*,-4,-10%,15%[0.365 µM]
CCc1nnc(NC(=O)C2Cc3ccccc3CN2S(=O)(=O)c2c(C)c(C)cc(C)c2C)s1 (stereo not drawn),2%,11µM*,3,-2%[7.66 µM],-13%
CN1CCN(c2ncc3nc(-c4ccccc4)c(=O)n(-c4ccccc4)c3n2)CC1,x,-10%,x,x,-9%
Cc1[nH]n(-c2ccccc2)c(=O)c1C=Nc1ccc(S(N)(=O)=O)cc1,-7%,1%,-15,-12%,-3%
SMILES,ERG Ets-DNA blk,RORgamma inh,Giardia killer,a7 integrin act,Gal4-VP16 FLuc
Cc1ccc(S(=O)(=O)Nc2c(Cl)c(Cl)c(O)c3ccccc23)cc1,x,18µM*,x,x,u
C=C(C)C1Cc2nc(N)nc(C)c2C1 (stereo not drawn),-8%,-4%,-24,-12%,-1%
O=C(CCCN1C(=O)/C(=C/c2ccccc2Cl)SC1=S)NNC(=O)c1ccc(Cl)cc1Cl,2%,0.22µM*,-17,3%,4.5µM*
COc1cc(CC(=O)OCC(=O)N2CCCCC2C)cc(OC)c1OC (stereo not drawn),-7%,-8%,10,-1%,-1%
Cc1cccc(C)c1Nc1c(-c2ccc(Cl)s2)nc2ncccn12,1%,x,x,x,x
O=C(CCC(=O)NNC(=S)Nc1ccccc1)NCc1ccccc1,-3%,10µM*,-9,-4%,u
O=C(NC(=S)NCC1CCCO1)c1cccs1 (stereo not drawn),-10%,14µM*,-9,-10%,u
c1ccc(-c2ccc(-c3cn4c(n3)CCC4)cc2)cc1,2%,u,-23,18%,11µM*
COc1ccccc1N1C(=O)CC(Sc2n[nH]c(-c3cccc(C)c3)n2)C1=O (stereo not drawn),8%,2.8µM*,-10,-51%,5µM*
CCOC(=O)/C(=N\Nc1ncnc2ccccc12)c1ccc(C)cc1,7%,5.6µM*,5,10%,13µM*
Cc1ccc(C)c(N2CN(CCC3=CCCCC3)CNC2=S)c1,-15%,3.2µM*,21,-27%,4.5µM*
C=C[C@@]1(C)CC(=O)[C@@]2(O)[C@@]3(C)[C@@H](O)CCC(C)(C)[C@@H]3[C@H](OC(=O)CCN(C)C)[C@H](OC(C)=O)[C@@]2(C)O1,x,3%,x,x,2%
O=C(Nc1cccc(-c2cn3ccccc3n2)c1)c1cc2ccccc2oc1=O,-6%,u,4,-56%,8.9µM*
O=C(CCCC[C@@H]1SC[C@H]2NC(=O)N[C@H]12)Nc1ccc(C(=O)O)cc1,x,6%,x,x,-9%
COc1ccc(OC)c(CCNC(=O)Cn2nc(C)n3c(cc4sccc43)c2=O)c1,7%,x,x,x,x
CC1CCCC(C)N1CCCNC(=O)Cn1c(=O)c2cccn2c2cccnc21 (stereo not drawn),-8%,0%,-12,-12%,2%
COc1ccc(OC2C=CC(c3ccccc3)OC2CO)cc1 (stereo not drawn),x,2%[10 µM],x,x,10%[10 µM]
CCCC(=O)N(Cc1cc(=O)[nH]c2ccccc12)c1cccc(C)c1,4%,-2%,-12,3%,-2%
COc1ccc(-n2cnnc2SCC(=O)Nc2ccccc2F)cc1,4%,-7%,12,14%,1%
COc1ccc(-n2cc(CNCCCn3ccnc3)c(-c3cccc(F)c3)n2)cc1,1%,11µM*,23,-25%,32µM*
Cc1ccccc1OCC(=O)NNC(=S)NC(=O)c1ccco1,-20%,13µM*,1,-23%,u
CC1(C)OC(C(O)(c2cc(F)c(F)c(F)c2)c2cc(F)c(F)c(F)c2)C(C(O)(c2cc(F)c(F)c(F)c2)c2cc(F)c(F)c(F)c2)O1 (stereo not drawn),x,13%[10 µM],x,x,-7%[10 µM]
O=C(N/N=C/c1c(O)ccc2ccccc12)C(=O)N1CCCC1,x,x,x,-48%,x
COc1ccc(C(=O)CNc2ccc3ccccc3c2)cc1,-3%,13µM*,0,-23%,u
C[C@H](NC(=O)c1nc[nH]c1C(=O)NCCCCCNC(=O)OC(C)(C)C)C(=O)OC(C)(C)C,3%,-52%,-16,-16%,-11%
COc1ccc(C(=O)C(CN2CCCC2)c2ccccc2)cc1 (stereo not drawn),-5%,u,-13,-67%,u
C/C(=N\NC(=S)NC1CCCCC1)c1cccs1,-1%,u,18,-5%,0.79µM*
